Rows were chosen to be rich in hits. Some 3.6% of all compounds tested hit in one or more screens of this group.
Pf apPOL inh = Pf-apPOL inhibitors, biochemical, fluorescence | inhibition, % at 10 µM | actives 0.25% (n = 210,000) | Recombinant Pf-apPOL, molecular beacon fluorescence, 1.5 h
mHTT-CaM PPI inh = mutant huntingtin-calmodulin interaction inhibitors – biochemical, AlphaScreen, primary screen | P42858 | AlphaScreen His-mHTT/GST-CaM binding, luminescence | actives 3.6% (n = 190,000) | AID 1671202, 2021 | inhibition, % at 15 µM;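 note: 0% = both proteins with DMSO and 100% = one protein alone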
Target sequence (P42858 whole entry, looked up, stated change not applied): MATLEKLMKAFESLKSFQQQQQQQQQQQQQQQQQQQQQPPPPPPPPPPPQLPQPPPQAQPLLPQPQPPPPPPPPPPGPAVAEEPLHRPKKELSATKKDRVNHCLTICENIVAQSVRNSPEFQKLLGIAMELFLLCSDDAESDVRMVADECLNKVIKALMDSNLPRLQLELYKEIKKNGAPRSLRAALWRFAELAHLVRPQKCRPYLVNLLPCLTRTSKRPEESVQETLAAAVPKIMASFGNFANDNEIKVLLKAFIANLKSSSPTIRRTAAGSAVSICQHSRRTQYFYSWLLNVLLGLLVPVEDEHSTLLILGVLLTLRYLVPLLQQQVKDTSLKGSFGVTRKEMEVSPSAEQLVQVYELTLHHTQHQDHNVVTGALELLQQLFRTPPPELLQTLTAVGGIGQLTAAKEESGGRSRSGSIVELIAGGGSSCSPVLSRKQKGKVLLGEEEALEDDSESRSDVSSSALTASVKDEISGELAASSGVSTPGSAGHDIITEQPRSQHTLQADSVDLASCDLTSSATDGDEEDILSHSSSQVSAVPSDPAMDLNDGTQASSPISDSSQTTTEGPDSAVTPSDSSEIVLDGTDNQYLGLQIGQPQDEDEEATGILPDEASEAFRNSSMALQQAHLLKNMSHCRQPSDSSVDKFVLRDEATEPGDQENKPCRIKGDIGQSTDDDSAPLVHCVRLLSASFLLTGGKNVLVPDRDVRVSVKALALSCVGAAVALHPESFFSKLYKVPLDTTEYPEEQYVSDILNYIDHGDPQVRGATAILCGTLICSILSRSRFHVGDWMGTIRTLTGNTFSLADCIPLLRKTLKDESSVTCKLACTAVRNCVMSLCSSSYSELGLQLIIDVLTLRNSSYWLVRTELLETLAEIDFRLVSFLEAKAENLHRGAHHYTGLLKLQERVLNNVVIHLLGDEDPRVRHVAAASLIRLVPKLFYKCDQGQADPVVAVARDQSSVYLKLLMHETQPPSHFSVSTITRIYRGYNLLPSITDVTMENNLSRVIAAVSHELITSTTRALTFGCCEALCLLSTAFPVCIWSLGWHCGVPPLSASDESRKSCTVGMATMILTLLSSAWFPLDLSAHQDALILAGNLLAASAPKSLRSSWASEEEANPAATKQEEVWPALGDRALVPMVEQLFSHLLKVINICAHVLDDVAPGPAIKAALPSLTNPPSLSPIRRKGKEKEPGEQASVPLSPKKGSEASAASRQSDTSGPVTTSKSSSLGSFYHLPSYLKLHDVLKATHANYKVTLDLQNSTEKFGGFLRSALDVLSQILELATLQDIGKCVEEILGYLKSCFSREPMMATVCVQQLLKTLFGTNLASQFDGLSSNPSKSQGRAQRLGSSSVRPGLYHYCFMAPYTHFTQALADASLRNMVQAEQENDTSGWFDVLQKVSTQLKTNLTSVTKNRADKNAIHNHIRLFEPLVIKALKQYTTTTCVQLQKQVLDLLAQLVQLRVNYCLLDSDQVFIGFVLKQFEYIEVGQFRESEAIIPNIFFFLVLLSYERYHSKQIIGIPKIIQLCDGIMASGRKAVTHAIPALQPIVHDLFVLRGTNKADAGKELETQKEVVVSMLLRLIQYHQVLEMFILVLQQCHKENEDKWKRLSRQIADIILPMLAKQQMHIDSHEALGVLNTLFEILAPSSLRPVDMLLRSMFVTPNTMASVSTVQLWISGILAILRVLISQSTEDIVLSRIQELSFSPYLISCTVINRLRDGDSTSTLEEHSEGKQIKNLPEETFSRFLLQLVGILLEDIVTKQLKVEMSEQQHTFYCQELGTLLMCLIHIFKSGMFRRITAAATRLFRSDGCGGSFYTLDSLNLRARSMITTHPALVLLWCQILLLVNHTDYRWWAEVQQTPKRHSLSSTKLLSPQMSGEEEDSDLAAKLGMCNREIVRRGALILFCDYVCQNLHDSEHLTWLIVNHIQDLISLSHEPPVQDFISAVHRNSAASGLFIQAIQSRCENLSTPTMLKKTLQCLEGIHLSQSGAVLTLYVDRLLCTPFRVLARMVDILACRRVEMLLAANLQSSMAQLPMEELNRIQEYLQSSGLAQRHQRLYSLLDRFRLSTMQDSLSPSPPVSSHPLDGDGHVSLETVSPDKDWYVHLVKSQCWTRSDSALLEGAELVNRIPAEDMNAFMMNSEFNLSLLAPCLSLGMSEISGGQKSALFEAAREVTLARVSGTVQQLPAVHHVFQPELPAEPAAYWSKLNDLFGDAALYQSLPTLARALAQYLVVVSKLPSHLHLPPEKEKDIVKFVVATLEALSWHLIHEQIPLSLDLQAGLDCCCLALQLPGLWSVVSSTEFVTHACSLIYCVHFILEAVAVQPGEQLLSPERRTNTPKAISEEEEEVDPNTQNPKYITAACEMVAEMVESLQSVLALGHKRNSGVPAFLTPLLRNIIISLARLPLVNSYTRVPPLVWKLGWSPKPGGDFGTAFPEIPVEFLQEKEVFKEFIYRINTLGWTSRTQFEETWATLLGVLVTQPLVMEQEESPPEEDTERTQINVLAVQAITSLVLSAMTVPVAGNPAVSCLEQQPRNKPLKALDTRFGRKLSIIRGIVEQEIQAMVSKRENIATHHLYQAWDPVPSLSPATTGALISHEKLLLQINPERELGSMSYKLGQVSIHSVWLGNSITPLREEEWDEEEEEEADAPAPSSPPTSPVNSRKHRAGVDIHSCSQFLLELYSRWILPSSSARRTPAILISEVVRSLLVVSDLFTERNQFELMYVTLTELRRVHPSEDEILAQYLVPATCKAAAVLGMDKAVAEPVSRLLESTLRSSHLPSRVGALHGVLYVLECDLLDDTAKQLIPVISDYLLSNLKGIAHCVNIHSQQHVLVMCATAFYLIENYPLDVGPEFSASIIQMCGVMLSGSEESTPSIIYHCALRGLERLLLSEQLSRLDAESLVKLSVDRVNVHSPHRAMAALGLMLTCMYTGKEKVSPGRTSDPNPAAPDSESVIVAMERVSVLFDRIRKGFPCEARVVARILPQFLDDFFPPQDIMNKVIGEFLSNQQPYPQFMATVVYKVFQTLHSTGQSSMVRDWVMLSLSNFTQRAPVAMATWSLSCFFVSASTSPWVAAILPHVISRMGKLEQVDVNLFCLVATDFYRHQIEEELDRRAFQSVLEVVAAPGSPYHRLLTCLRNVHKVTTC
The depositor's hits bear a star. Cut-off read from the data, not from the text of the source: active = inhibition above about 50%; inactive = the rest.

SMILES	Pf apPOL inh	mHTT-CaM PPI inh
COc1ccc(Cl)cc1NC(=O)c1c(NCc2ccncc2)sc2c1CCCC2	-20	79*
Cc1ccc(-n2cnc3cc(C(=O)NCc4ccco4)ccc32)cc1Cl	32	79*
COc1ccc(CN2CC(C(=O)N3CCCC3)CC2=O)cc1 (stereo unspecified)	-1	-3
CCc1ccccc1NC(=O)C1CCN(C(=O)c2ccc(OC)c(OC)c2)CC1	2	0
Cc1ccccc1C1C(C#N)=C(N)OC2=C1C(=O)CCC2 (stereo unspecified)	-1	-8
O=C(Cc1ccc(NS(=O)(=O)c2cccnc2)cc1)NCc1cccs1	4	-12
COc1cccc(C2C(C#N)=C(N)OC3=C2C(=O)CCC3)c1 (stereo unspecified)	-7	0
CCN(CC)S(=O)(=O)c1ccc(C)c(C(=O)NCc2ccccc2)c1	-7	-7
COc1ccc(-c2ccc(CN3C(C(C)C)C(=O)N(Cc4cn(CCC5OCCCO5)nn4)CCS3(=O)=O)cc2)cc1OC (stereo unspecified)	5	44
Cc1ccc2[nH]c3c(c2c1)CCC1C3=NNC1c1ccco1 (stereo unspecified)	-4	79*
O=C1CCCC2=C1C(c1cc(Br)ccc1O)C1C(=O)c3ccccc3C1=N2 (stereo unspecified)	-1	40
COc1ccc(-c2ccc(OC)c([C@H]3[C@@H]4C=CCC[C@@]4(C)C(=O)N3Cc3ccccc3)c2)cc1	-4	38
COc1ccc(C(=O)N2CCc3c(c(C(=O)NCc4ccc5c(c4)OCO5)nn3C)C2)cc1	-7	47
CN(C)S(=O)(=O)c1ccc(C(=O)N2Cc3nn(C(C)(C)C)c(-n4cccc4)c3C2)cc1	-3	54*
Cn1ccnc1C(O)c1cc(C(C)(C)C)c(O)c(C(C)(C)C)c1 (stereo unspecified)	-7	18
CCCc1[nH]nc2c1C1(C(=O)N(CC(=O)O)c3ccccc31)C(C#N)=C(N)O2 (stereo unspecified)	-5	6
O=C(/C=C/c1ccc2c(c1)OCO2)Nc1c2c(nn1-c1ccc(Cl)cc1)CSC2	-6	25
O=C(O)/C=C/C(=O)Nc1ccc(Br)cc1F	23	-1
O=C(NCc1cccs1)c1nc(-c2cnccn2)no1	0	-12
CCCNC(=O)N1CCN(Cc2nc3cccnc3n2-c2ccc(OC)cc2)CC1	-5	-8
COc1ccc2[nH]c3c(c2c1)CC(C)NC3=O (stereo unspecified)	-3	1
O=C(CSc1ccccc1)N1CCOCC1	-9	-2
NC(=O)c1oc2ccccc2c1NC(=O)C12CC3CC(CC(C3)C1)C2	6	100*
COc1ccc(/C=C2\CCC3=C2OC(N)=C(C#N)C3c2ccc(OC)cc2)cc1 (stereo unspecified)	-10	63*
CCCNC(=O)N1CCC2(CC1)c1cccn1-c1ccc(C)cc1N2CC	4	100*
SMILES	Pf apPOL inh	mHTT-CaM PPI inh
CCCC(=O)NC(C)c1nc2ccccc2n1Cc1ccccc1F (stereo unspecified)	-1	4
O=c1[nH]c2ccc(Cl)cc2c(-c2ccccc2)c1C1=NOC(c2ccccc2)C1 (stereo unspecified)	-10	100*
COc1cc(OC)cc(C(=O)n2nnc3ccccc32)c1	-2	1
CCOc1ccc(-c2nnc(Nc3ccc(OC)c(C(N)=O)c3)c3ccccc23)cc1	-2	65*
O=[N+]([O-])c1ccccc1C=Nc1ccc2nc(-c3ccccc3)[nH]c2c1	-10	32
Cc1ccnc2c([N+](=O)[O-])cccc12	-2	-4
CCN(Cc1ccccc1)C(=O)CCc1ccccc1	-2	-23
CCOc1cc2c(c([N+](=O)[O-])c1)NC(c1cccc([N+](=O)[O-])c1)C1CC=CC21 (stereo unspecified)	3	41
Cc1ccccc1CN1C(=O)C(=O)c2ccccc21	-4	33
COc1ccccc1C1C2=C(CC(C)(C)CC2=O)Nc2nc(-c3cccc(Cl)c3)nn21 (stereo unspecified)	-3	70*
COc1ccc(NC(=O)C2CCC2)cc1	0	-6
COC(=O)c1c(NC(=O)c2ccc([N+](=O)[O-])o2)sc(C)c1C	-3	-6
COc1cc(S(=O)(=O)NCc2ccc3c(c2)OCO3)c(OC)cc1Br	-9	0
Cc1nc(CC(=O)NC2CCc3[nH]c4cc(Cl)cc(Cl)c4c3C2)c(C)s1 (stereo unspecified)	1	78*
Cc1ccccc1NC(=O)c1ccc(C(=O)Nc2ccccc2C)cc1	61*	-5
O=C(Nc1nnc(COc2ccccc2)o1)c1cc(Cl)sc1Cl	-257	56*
CCn1c(=O)c(N2CCN(C(=O)COc3ccc(Cl)cc3C)CC2)nc2ccncc21	4	61*
COc1ccc2c(c1)C(C)(C)C1(C=Cc3cc([N+](=O)[O-])cc(OC)c3O1)N2C (stereo unspecified)	3	61*
COc1ccc(N2C(=O)Nc3cc(Cl)c(Cl)cc3N2O)c(OC)c1	-2	3
CCCOc1nccnc1N1CCC(NC(=O)Cc2cccs2)C1 (stereo unspecified)	-4	2
N#CSC(CS(=O)(=O)c1ccccc1)c1ccccc1 (stereo unspecified)	-7	-10
c1ccc(-n2ncc3c(NCc4cccs4)ncnc32)cc1	-2	1

Screening data as filed in PubChem BioAssay.
